Screening data as filed in PubChem.
The list is not random: actives were taken first. Their share in the collection is about 3.3%.
M18AAP inhibitor – PfM18AAP enzyme inhibition | recombinant PfM18AAP, H-Glu-NHMec fluorogenic cleavage | inhibition, % at 7.35 µM | 290,000 tested, 1.2% active | AID 1822;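 active = inhibition above the campaign mean inhibition over all tested compounds plus 3 SD, cut at about 28% in these data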;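 note: 0% = plate median of test compound wells and 100% = 2 mM ZnCl2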
MBD2 inh – blocks human MBD2 binding to methylated DNA; Q9UBB5; TR-FRET, MBD2 binding to methylated oligonucleotide; inhibition, % at 4.4 µM; 370,000 tested, 0.31% active; AID 686964; in the data active = inhibition above about 13%
PfGluPho inh – PfG6PD (Plasmodium falciparum) enzyme inhibition; PfGluPho enzyme, NADPH resazurin-diaphorase fluorescence; AID 504690; 350,000 tested, 0.78% active; inhibition, % at 20 µM;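 active = inhibition reaching at least a set limit at 20 µM in the primary screen, cut at about 59% in these data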;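 note: 0% = DMSO wells with substrate and 100% = DMSO wells lacking glucose-6-phosphate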
UHRF1 binding – UHRF1 methyl-DNA binding inhibition; Q96T88; UHRF1 binding to methylated oligo, TR-FRET; inhibition, % at 4.4 µM; 370,000 tested, 0.75% active; AID 687016; in the data active = inhibition above about 21%;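 note: UHRF1 SRA domain binding a hemimethylated CpG hairpin DNA probe; 0% = median of test compound wells and 100% = reference inhibitor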
Target sequence (Q96T88 whole entry, looked up, the tested form may be a part): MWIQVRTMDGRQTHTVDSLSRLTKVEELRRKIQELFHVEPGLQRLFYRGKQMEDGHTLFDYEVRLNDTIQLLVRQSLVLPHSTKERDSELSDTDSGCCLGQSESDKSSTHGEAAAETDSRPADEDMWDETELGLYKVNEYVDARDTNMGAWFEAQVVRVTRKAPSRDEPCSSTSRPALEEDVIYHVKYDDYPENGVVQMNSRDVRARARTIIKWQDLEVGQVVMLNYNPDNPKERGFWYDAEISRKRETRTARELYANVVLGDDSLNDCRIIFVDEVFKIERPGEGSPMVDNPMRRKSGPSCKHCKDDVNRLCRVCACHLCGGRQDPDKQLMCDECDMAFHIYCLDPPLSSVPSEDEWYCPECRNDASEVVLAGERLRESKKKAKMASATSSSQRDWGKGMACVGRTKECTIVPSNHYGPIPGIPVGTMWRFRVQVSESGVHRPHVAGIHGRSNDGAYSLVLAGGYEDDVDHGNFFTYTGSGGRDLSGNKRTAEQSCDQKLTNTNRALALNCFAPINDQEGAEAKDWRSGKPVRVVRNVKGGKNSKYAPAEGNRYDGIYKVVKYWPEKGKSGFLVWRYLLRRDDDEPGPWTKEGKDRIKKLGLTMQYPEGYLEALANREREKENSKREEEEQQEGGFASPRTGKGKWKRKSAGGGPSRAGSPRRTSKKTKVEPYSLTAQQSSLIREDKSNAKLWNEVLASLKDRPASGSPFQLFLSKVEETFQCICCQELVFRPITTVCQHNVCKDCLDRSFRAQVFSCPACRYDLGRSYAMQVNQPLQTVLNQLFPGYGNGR
PRMT1 FP inh – inhibitors of human PRMT1. inhibition, % at 2.79 µM. 370,000 tested, 1.3% active. recombinant PRMT1, activity-based probe fluorescence polarization. Q99873;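 active = inhibition above about 21% made by adding two undisclosed values, limit read from the data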
PfG6PD confirm – PfG6PD inhibition, single-dose confirmed. 2,400 tested, 34% active. shares compounds with PfGluPho inh. recombinant PfGluPho, NADPH-diaphorase-resazurin fluorescence. inhibition, % at 20 µM;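 active = inhibition of at least 50% at 20 µM in any single replicate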;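 note: 0% = DMSO with substrate and 100% = DMSO lacking glucose-6-phosphate substrate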
Diaphorase 10uM – counter-screen for P. falciparum G6PD inhibitors: diaphorase inhibitors, oxidizers | shares compounds with PfGluPho inh | diaphorase-coupled resazurin reduction, fluorescence, NADPH 10 uM | inhibition, % at 20 µM | 820 tested, 39% active | AID 504862;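 active = average inhibition reaching 50% or more with the compound at 20 µM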;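 note: resorufin red fluorescence formed as diaphorase reduces resazurin using NADPH; 0% = DMSO with enzyme and 100% = DMSO without enzyme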
Diaph ctr 30uM – diaphorase inhibition or oxidation at 30 uM NADPH. Diaphorase/resazurin coupled assay, resorufin fluorescence. shares compounds with PfGluPho inh. 820 tested, 29% active. inhibition, % at 20 µM;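 active = inhibition averaging 50% or more, tested at 20 µM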;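 note: 0% = DMSO with enzyme and 100% = DMSO wells lacking diaphorase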
* = called active by the depositor; · = no result shown.

SMILES	M18AAP inhibitor	MBD2 inh	PfGluPho inh	UHRF1 binding	PRMT1 FP inh	PfG6PD confirm	others
CCOC(=O)c1cnc2ccc(OCC)cc2c1NCc1ccccc1	7	0	66*	-1	-7	-7
COc1ncnc2c1ncn2CCCNCc1ccc2c(c1)OCO2	·	7	-2	0	3	·
S=C(Nc1ccccc1)N1CCCN1c1ccccc1	0	4	-21	2	2	·
O=C(Nc1ccc(Cl)cc1)Nc1cc(S(=O)(=O)N2CCOCC2)ccc1N1CCCC1	2	6	28	6	2	·
Cc1ccc(NC2=CC(=O)CC(C)(C)C2)cc1F	-1	-1	5	-1	-2	·
CCCCOC(=O)C1=C(C)NC2=C(C(=O)CCC2)C1c1cc(OC)ccc1OC (stereo not drawn)	3	0	12	1	1	·
Cn1c(C(=O)N2CCCC(C(=O)NCc3cccs3)C2)cc2sccc21 (stereo not drawn)	1	-5	0	0	4	·
Cc1onc(-c2ccccc2)c1C(=O)N/N=C/c1cccs1	-2	3	62*	0	1	44
CSC1SCC2C(=O)N(C)C(C(C)C)C(=O)OCC(NC(=O)c3cnc4ccccc4n3)C(=O)NC(C)C(=O)N(C)C1C(=O)N(C)C(C(C)C)C(=O)OCC(NC(=O)c1cnc3ccccc3n1)C(=O)NC(C)C(=O)N2C (stereo not drawn)	·	95*	59*	-35	-2	8
Cc1ccc(-n2c(C)n[nH]c2=S)cc1C	25	0	30	1	-1	·
COc1ccccc1C(=O)Nc1ccc(S(=O)(=O)Nc2cc(C)nc(C)n2)cc1	6	-2	-7	-2	-2	·
CCOc1cccc(-c2c(C(=O)N/N=C/c3ccc(C)s3)nnn2-c2nonc2N)c1	3	-9	67*	-6	-3	40
c1ccc(Cc2nn3c(COc4ccccc4)nnc3s2)cc1	6	1	63*	0	6	24
CCOC(=O)c1cnc(N)nc1C(F)(F)F	-1	0	4	4	-1	·
COc1ccc(C2C(C(=O)Nc3ccccc3)=C(C)N=C3SCC(=O)N32)cc1 (stereo not drawn)	6	4	-17	-2	9	·
O=C(CSc1nnc(-c2ccncc2)o1)Nc1cc(Cl)ccc1C(=O)O	·	0	60*	2	4	28
O=c1cc(-c2ccccc2O)nc(-c2ccccc2)[nH]1	·	3	-9	15	1	·
N#CC1=C2SCC(O)(c3ccccc3)N2C(=O)CC1c1cccs1 (stereo not drawn)	20	7	-8	19	0	·
CCN(CC)c1ccc(NC(=O)COc2ccccc2C#N)cc1S(=O)(=O)Nc1ccccc1OC	3	2	69*	-1	2	32
COc1ccc(S[C@]2(C(=O)N3CCN(c4ncccn4)CC3)CC(=O)N(c3ccc(OC)cc3)[C@@H]2c2ccc(OC)cc2)cc1	·	-1	·	0	3	·
O=C1C=CC(=O)N1c1ccc(-c2nc3ccccc3o2)cc1	·	·	108*	·	·	77*	Diaphorase 10uM=-25;Diaph ctr 30uM=-3
COC(=O)[C@H](CC(C)C)N(CCc1cn(Cc2ccc(C)cc2)nn1)S(=O)(=O)c1ccccc1Br	·	1	·	3	-3	·
Cc1ccc(N(CC(=O)N/N=C/c2cccs2)S(C)(=O)=O)cc1Cl	-17	1	106*	1	-3	75*	Diaphorase 10uM=70*;Diaph ctr 30uM=65*
COc1cc(/C=N/NC(=O)c2ccc(CN3C(=O)c4cccc5cccc3c45)cc2)cc(OC)c1O	22	2	64*	0	2	43
COc1ccc(C(=O)NN2C(=O)C3CCC(C)(C2=O)C3(C)C)cc1 (stereo not drawn)	2	2	7	-3	1	·
SMILES	M18AAP inhibitor	MBD2 inh	PfGluPho inh	UHRF1 binding	PRMT1 FP inh	PfG6PD confirm	others
CCOc1ccc(-n2c(SCC(=O)Nc3ccc(S(=O)(=O)Nc4nccs4)cc3)nnc2-c2ccccc2)cc1	·	1	·	-1	2	·
CC(=O)Nc1ccc(SC[C@H](Cc2ccccc2)N2CCN(CC(C)C)CCC2=O)cc1	·	0	-14	0	19	·
COC(=O)c1ccc(Cl)c(NC(=O)CN(c2ccccc2)S(=O)(=O)c2ccc(OC)cc2)c1	-8	-2	76*	1	0	-18
COCCCN1C(=O)[C@H](CC(=O)N2CCCC2)[C@]2(C(=O)OC)CCCCC=C12	·	4	·	-4	1	·
CCn1c(C)nc2cc(C(=O)OC(C(F)(F)C(F)F)C(F)(F)C(F)F)ccc21	0	1	61*	4	2	15
O=C(CBr)c1ccc([N+](=O)[O-])c(CS(=O)(=O)c2ccc(Cl)cc2)c1	6	-7	80*	70*	10	74*	Diaphorase 10uM=30;Diaph ctr 30uM=16
COC(=O)[C@]12C[C@H](CC(=O)NCCC(C)C)C(=O)N(Cc3ccco3)C1=C[C@H](C(C)(C)C)O[C@@H]2C	·	4	·	-2	0	·
CC(=O)NC1CCCc2c1cnn2-c1ccc(C(C)(C)C)cc1 (stereo not drawn)	1	0	6	1	1	·
CC1(OC(=O)CCc2ccccc2)C(=O)C=C2C=C(c3ccc(C#N)cc3)N(C3CCCC3)C=C2C1=O (stereo not drawn)	·	5	61*	0	5	19
COC(=O)[C@]12C[C@H](CC(=O)NCc3ccc(C)o3)C(=O)N(Cc3ccc(Cl)cc3Cl)C1=C[C@H](COCc1ccccc1)O[C@@H]2C	·	-6	·	-1	2	·
CCCC1CCC2(CCCN2CCOC(=S)Nc2ccccc2Br)CC1 (stereo not drawn)	·	2	·	2	12	·
Cc1cc(-n2c(C)cc(C(=O)COc3ccc(F)c(F)c3)c2C)no1	·	·	61*	·	·	9
COc1ccc(NC(=S)Nc2ccc3nsnc3c2)cc1	16	-2	89*	14	5	-12
O=C(Cn1nc(-c2ccccc2)ccc1=O)NCCc1cccc(F)c1	·	-5	·	1	1	·
COC(=O)C1CN(Cc2ccc(C)cc2)CCS(=O)(=O)N1Cc1cn(Cc2ccc(C)cc2)nn1 (stereo not drawn)	·	2	·	8	0	·
CCOC(=O)c1sc(NC(=O)c2ccncc2)c(C#N)c1C	-1	0	78*	2	7	45
CC(=O)c1cccc(NC(=O)c2ccc(N(C)S(=O)(=O)c3ccc(C)cc3)cc2)c1	7	1	63*	-1	0	12
O=C1C(=O)c2c(C(=O)c3ccccc3)coc2-c2ccccc21	10	5	117*	2	0	107*	Diaphorase 10uM=94*;Diaph ctr 30uM=100*
